Screens from PubChem BioAssay.
G9a block: qHTS Assay for Inhibitors of Histone Lysine Methyltransferase G9a; G9a H3K9 monomethylation, AlphaScreen, 2 h; Potency, µM (series often up to 102 µM), for the others: at the highest dose activity, negative = inhibition, hits mostly inhibitors; 350,000 compounds, 8.8% hits; further: on the % scale 0 is the no-effect control and ±100 the full control effect; nearly all actives have a fitted effect of over 75% in size
Target sequence (Q96KQ7 913-1193 limits assumed): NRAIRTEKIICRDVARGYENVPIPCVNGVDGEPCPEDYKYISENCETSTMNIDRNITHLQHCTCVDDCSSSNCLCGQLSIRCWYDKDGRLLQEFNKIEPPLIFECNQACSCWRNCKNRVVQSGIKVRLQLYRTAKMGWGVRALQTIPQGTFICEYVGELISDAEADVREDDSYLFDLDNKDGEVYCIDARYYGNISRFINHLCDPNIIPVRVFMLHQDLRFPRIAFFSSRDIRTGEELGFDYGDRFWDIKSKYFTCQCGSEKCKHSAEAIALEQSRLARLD
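G9a (20 nM) was preincubated 15 min with compound, then reacted 2 h at room temperature with 500 nM biotin-H3K9 peptide and 20 µM SAM. Monomethyl-H3K9 detected by AlphaScreen using anti-H3K9me1 antibody.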
ALOX12 inh: Primary qHTS assay for inhibitors of human arachidonate 12S-lipoxygenase (ALOX12): Round 2; 580,000 compounds, 1.1% hits; Polyunsaturated fatty acid lipoxygenase ALOX12 (Homo sapiens), P18054; purified 12hLO, xylenol orange hydroperoxide absorbance; Potency, µM (doses to about 108 µM), without a hit: top-dose activity change, negative = inhibition, most hits filed as inhibitors; further: on the % scale 0 is the no-effect control and ±100 the full control effect
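Purified human 12hLO (150 nM final) in 25 mM Hepes, 0.01% Triton X-100, pH 7.0 was preincubated 15 min at room temperature with compound. Then 40 uM arachidonic acid was added, 30 min. Hydroperoxide was read by Fe-XO absorbance ratio 573/405 nm.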
Glioma ERSR ind: qHTS for Inducers of the Endoplasmic Reticulum Stress Response (ERSR) in Human Glioma: qHTS | Potency, µM, without a hit: at the top dose activation, most hits filed as activators | U87-MG GRP78 promoter luciferase reporter, 16 h | 420,000 compounds, 0.02% hits; further: series mostly up to about 76 µM; % of control where 0% means no effect; nearly all actives have a fitted effect of over 35% in size
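Stably transfected U87-MG glioma cells carrying a GRP78-based luciferase sensor; 16 h compound incubation. Luminescence end-point read 10 min after Bright-Glo addition at room temperature.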
VDR inh: Inhibitors of the vitamin D receptor (VDR): qHTS | Potency, µM, without a hit: max response, negative = inhibition, actives largely listed as inhibitors | VDR-SRC2-3 peptide fluorescence polarization, 2 h | 400,000 compounds, 0.93% hits | Vitamin D3 receptor (Homo sapiens), P11473; further: on the % scale 0 is the no-effect control and ±100 the full control effect
Target sequence (P11473 whole entry, looked up): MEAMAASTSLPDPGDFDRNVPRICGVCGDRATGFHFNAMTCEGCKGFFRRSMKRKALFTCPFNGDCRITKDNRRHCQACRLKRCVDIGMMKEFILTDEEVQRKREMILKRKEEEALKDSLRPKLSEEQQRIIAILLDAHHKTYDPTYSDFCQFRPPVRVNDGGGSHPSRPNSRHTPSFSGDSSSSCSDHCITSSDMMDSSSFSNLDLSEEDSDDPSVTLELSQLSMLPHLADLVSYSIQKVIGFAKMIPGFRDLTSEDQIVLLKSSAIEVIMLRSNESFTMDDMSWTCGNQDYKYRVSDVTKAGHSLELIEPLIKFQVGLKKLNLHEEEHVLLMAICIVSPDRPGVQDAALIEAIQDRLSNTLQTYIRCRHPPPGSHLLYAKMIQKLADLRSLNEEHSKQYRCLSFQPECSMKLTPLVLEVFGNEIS
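Reagent solutions, kept cold and dark, are dispensed first; compounds are then pinned in at 23 nl, plates briefly spun, and incubated 2 h at ambient temperature. Inhibition of VDR–SRC2-3 peptide binding is read by fluorescence polarization.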
Sfp PPTase inh: qHTS Assay for Inhibitors of Bacillus subtilis Sfp phosphopantetheinyl transferase (PPTase); 4'-phosphopantetheinyl transferase ffp (Bacillus subtilis), Q9F4F7; Biochemical Sfp PPTase activity, qHTS; Potency, µM, for inactives: largest response in the series, negative = inhibition, hits mostly inhibitors; 310,000 compounds, 3.5% hits; AID 1490, 2009;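 further: the enzyme is Sfp with the accession as filed and its product quenches rhodamine fluorescence; 0% = enzyme reaction without inhibitor and -100% = no enzyme wells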
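Fluorescence-quenching assay: 15 nM Sfp-PPTase preincubated 15 min at room temperature with compound, then 5 uM rhodamine-CoA and 12.5 uM BHQ-2-labelled YbbR peptide added. Fluorescence (ex 525/em 598 nm) read at start and after 30 min; difference gives rate.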
Active calls of the source: *; [ ] = another dose, or the depositor's remark. The entries come from a sample that favours hits as a whole. The call rests on the fitted dose curve; in most records, active means well fitted curve in the direction sought with a large enough effect; inconclusive means small, poorly fitted or top-dose-only effect, or another doubt; inactive means no such curve, though single readings can be large; an effect the other way counts as inactive or inconclusive. Potency means the concentration at half of the fitted maximal effect.

How did COc1ccc(CC(=S)NCCc2ccccc2)cc1 do in these assays?
G9a block: 1%[0.501 µM]; ALOX12 inh: inconclusive; Glioma ERSR ind: 3%; VDR inh: inconclusive; Sfp PPTase inh: 14µM*

Results for Cc1ccc(NCc2ccc(Cl)nc2)c(NCc2ccc(Cl)nc2)c1 ?
G9a block: 35µM*; ALOX12 inh: inconclusive; Glioma ERSR ind: -4%; VDR inh: -2%; Sfp PPTase inh: 7%

Results for CC(=O)Nc1nc(-c2ccc3c(c2)CCN3S(C)(=O)=O)cs1 ?
ALOX12 inh: -16%; Glioma ERSR ind: 4%; VDR inh: -1%; Sfp PPTase inh: 56µM*

How did CCc1sc(C(=O)NCC(C)C)cc1C do in these assays?
ALOX12 inh: -15%

Results for CC1CCc2c(sc(NC(=O)CCCn3cnc([N+](=O)[O-])n3)c2C(N)=O)C1 (centres undefined) ?
G9a block: inconclusive; ALOX12 inh: -8%; Glioma ERSR ind: -1%; VDR inh: -14%; Sfp PPTase inh: 4%

Results for CCCNc1nc2ccccc2nc1C(=O)Nc1cc(C)ccc1OC ?
ALOX12 inh: -35%

What do the screens show for `COc1cc2oc(=O)c(CC(=O)N3CCC(O)(c4ccc(Cl)cc4)CC3)c(C)c2cc1OC`?
ALOX12 inh: -30%

What do the screens show for `CN(C)CCNc1oc(COc2ccccc2)nc1C#N`?
ALOX12 inh: 38%

How did COc1ccc(Cl)cc1S(=O)(=O)n1c([N+](=O)[O-])cnc1C do in these assays?
G9a block: -15%[0.501 µM]; ALOX12 inh: inconclusive; Glioma ERSR ind: 1%; VDR inh: -8%; Sfp PPTase inh: 71µM*

What do the screens show for `O=C(/C=C/c1ccc(Cl)cc1Cl)c1ccccc1OC(F)F`?
ALOX12 inh: 0%

Results for COc1ccc2[nH]c(=O)c(CNc3ccccc3C)cc2c1 ?
G9a block: 10µM*; ALOX12 inh: inconclusive; Glioma ERSR ind: 9%; VDR inh: inconclusive; Sfp PPTase inh: 22µM*

Results for COCCN(CCOC)Cc1cc(=O)oc2cc(OC)c(Cl)cc12 ?
ALOX12 inh: inconclusive; Glioma ERSR ind: -2%

How did Cc1ccc(C(=O)N/C(=C/c2ccco2)C(=O)N2CCCCC2)cc1 do in these assays?
G9a block: 50µM*; ALOX12 inh: inconclusive; Glioma ERSR ind: 0%; VDR inh: 11%; Sfp PPTase inh: -3%

Results for O=C1Nc2ccccc2SC1c1ccccc1 (centres undefined) ?
G9a block: -8%[0.501 µM]; ALOX12 inh: 0%; Glioma ERSR ind: -2%; VDR inh: inconclusive; Sfp PPTase inh: 17%

How did O=C(N/C(=C/c1ccco1)C(=O)N1CCCCCC1)c1ccccc1 do in these assays?
G9a block: 45µM*; ALOX12 inh: 13%; Glioma ERSR ind: -5%; VDR inh: -15%; Sfp PPTase inh: 0%

How did CCCOc1ccc(-c2nonc2NC(=O)Cc2ccc(OC)cc2)cc1 do in these assays?
ALOX12 inh: 9%

How did Cc1ccc(NC(=O)c2ccc(OC(F)F)cc2)cc1S(=O)(=O)N(C)C do in these assays?
G9a block: 22%[59 µM]; ALOX12 inh: -14%; Glioma ERSR ind: -1%; VDR inh: 13%; Sfp PPTase inh: 4%

Results for CNc1sc(C(=O)c2cccs2)c(N)c1-c1nc2ccccc2s1 ?
G9a block: inconclusive; ALOX12 inh: 0%; Glioma ERSR ind: 4%; VDR inh: 2%; Sfp PPTase inh: 13µM*

What do the screens show for `COc1ccc(C(=O)OCC(=O)Nc2c(C(C)C)cccc2C(C)C)c(OC)c1OC`?
ALOX12 inh: -1%

Results for Cc1ccccc1CC(=O)Nc1ccc(OC2CCCC2)cc1 ?
ALOX12 inh: -7%

How did COc1ccccc1C(C)NC(=O)c1nn(C)c(=O)c2ccccc12 (centres undefined) do in these assays?
ALOX12 inh: 0%

How did O=C(COC(=O)/C=C/c1cccs1)Nc1nc(-c2ccccc2)cs1 do in these assays?
G9a block: 1.1µM*; ALOX12 inh: -8%; Glioma ERSR ind: 21%; VDR inh: -10%; Sfp PPTase inh: 5%

What do the screens show for `O=C(CCCCCBr)N1CCC(CC2CC(c3cccc(Br)c3)=NO2)(C(=O)NCC2CCCCC2)CC1` (centres undefined)?
G9a block: 50µM*; ALOX12 inh: inconclusive; Glioma ERSR ind: -1%; VDR inh: 0%; Sfp PPTase inh: -10%

Results for COc1ccc(CNc2ccccc2SC)cc1OC ?
G9a block: 10µM*; ALOX12 inh: inconclusive; Glioma ERSR ind: 2%; VDR inh: 1%; Sfp PPTase inh: 56µM*

What do the screens show for `Cc1sc(NC(=O)CCl)c(C(=O)c2ccccc2)c1C`?
G9a block: inconclusive; ALOX12 inh: inconclusive; Glioma ERSR ind: inconclusive; VDR inh: inconclusive; Sfp PPTase inh: 22µM*

What do the screens show for `O=c1[nH]c2ccccc2c2nc3ccccn3c12`?
G9a block: -28%; ALOX12 inh: -15%; Glioma ERSR ind: 4%; VDR inh: -4%; Sfp PPTase inh: 22%

What do the screens show for `O=[N+]([O-])c1cc(/C=N/n2c(-c3ccncc3)n[nH]c2=S)ccc1Cl`?
ALOX12 inh: -28%; Glioma ERSR ind: 1%; VDR inh: 0%; Sfp PPTase inh: -21%

What do the screens show for `COCCN1C[C@H]2CN(Cc3ccccc3)CCN2C1=O`?
ALOX12 inh: 21%[176 µM]

How did COc1ccc(CCNC(=O)COc2ccc([N+](=O)[O-])cc2)cc1 do in these assays?
G9a block: -9%[59 µM]; ALOX12 inh: 4%; Glioma ERSR ind: -2%; VDR inh: 28µM*; Sfp PPTase inh: 13%

What do the screens show for `Cc1ccccc1NC(=O)C1Cc2ccccc2CN1C(=O)c1ccco1` (centres undefined)?
G9a block: inconclusive; ALOX12 inh: inconclusive; Glioma ERSR ind: 3%; VDR inh: 8%; Sfp PPTase inh: inconclusive

What do the screens show for `CC(C)(C)c1ccc(C(=O)N/C(=C\c2ccco2)C(=O)Nc2ccccc2C(=O)O)cc1`?
G9a block: inconclusive; ALOX12 inh: 32µM*; Glioma ERSR ind: 9%; VDR inh: -17%; Sfp PPTase inh: 50µM*
